Source: PubChem BioAssay
This is one part of a sample in which hits are shown more often than they occur.
U2OS ROS induce: ROS inducers in U2OS cancer cells, primary screen, cell-based, H2DCF-DA fluorescence | ROS induction (% of piperlongumine), % at 10 µM | AID 624156, 2012 | U2OS ROS induction | actives 2% (n = 46,000); in the data active = ROS induction above about 79%, passing the limit was not always enough
Numbers stand for hits; i = inactive.

SMILES	U2OS ROS induce
COc1ccc(C)cc1N(CC(=O)Nc1ccccc1-c1ccccc1)S(C)(=O)=O	i
CCOCC(=O)Nc1c(C(=O)Nc2cccc(OC)c2)oc2ccccc12	i
Cc1cc([N+](=O)[O-])nn1Cc1ccc(C(=O)Nc2ccc(CC#N)cc2)cc1	i
C[C@H]1CN([C@@H](C)CO)C(=O)c2cc(NC(=O)CCCCCC(=O)Nc3ccccc3N)ccc2O[C@H]1CN(C)Cc1ccc(Cl)c(Cl)c1	i
O/N=C(/C(=N/O)c1ccccc1)c1ccccc1	i
C[C@H]1CN([C@@H](C)CO)C(=O)CCCn2nncc2CO[C@H]1CN(C)C(=O)Nc1ccc(C(C)(C)C)cc1	i
C=CCn1cc(C=C2C(=O)OC3(CCCC3)OC2=O)c2ccccc21	i
O=c1[nH]c(CSc2nnc(-c3ccccc3)n2C2CCCCC2)nc2ccccc12	i
Cc1cc(C(=O)Nc2cccc3c2O[C@H](CN(C)Cc2ccc(Oc4ccccc4)cc2)[C@@H](C)CN([C@@H](C)CO)C3=O)n(C)n1	124
Cc1ccccc1N1C(=O)NC(=O)/C(=C\c2cn(CC(=O)N3CCOCC3)c3ccccc23)C1=O	117
COc1cc2c(cc1OC)CN(C(=O)[C@@H]1[C@H]3C(=O)O[C@H](c4ccccc4)[C@H](c4ccccc4)N3[C@H](c3ccc(O)cc3)[C@@]13C(=O)Nc1ccccc13)CC2	i
Cc1c(C(=O)Nc2ccccc2N2CCN(C)CC2)sc2nc3n(c(=O)c12)CCCCC3	i
NC(=O)[C@]1(CCS(=O)(=O)c2ccccc2)N=C(c2ccc(OCCCO)cc2)O[C@@H]1c1ccccc1	i
C[C@@H]1CN([C@H](C)CO)C(=O)c2cccc(NC(=O)Nc3ccc(F)cc3)c2O[C@H]1CN(C)Cc1ccc(C(=O)Nc2ccccc2N)cc1	i
COC(=O)C(CC#Cc1ccc2c(c1)[C@]1(C(=O)N2)[C@H](c2ccc(O)cc2)N2[C@H](c3ccccc3)[C@H](c3ccccc3)OC(=O)[C@H]2[C@@H]1C(=O)N1CCCCCCC1)C(=O)OC	i
O=C(Nc1ccccc1)C(=S)N1CCOCC1	i
Cc1cc(C(=O)Nc2cccc3c2O[C@H](CN(C)Cc2ccccc2)[C@@H](C)CN([C@@H](C)CO)C3=O)n(C)n1	i
C[C@H](CO)N1C[C@H](C)[C@H](CN(C)C(=O)Nc2cccc3ccccc23)Oc2ncc(-c3cccc(F)c3)cc2C1=O	i
COc1cc(C)c(Br)cc1S(=O)(=O)NCCN1CCOCC1	142
COCCOC(=O)N1C(=O)[C@@]2(c3cc(C#CCCO)ccc31)[C@H](C(N)=O)[C@H]1C(=O)O[C@H](c3ccccc3)[C@H](c3ccccc3)N1[C@@H]2c1ccc(OCCO)cc1	i
C[C@@H]1CN([C@@H](C)CO)C(=O)c2cc(NC(=O)NC3CCCCC3)ccc2O[C@H]1CN(C)Cc1ccc(-c2ccccc2)cc1	i
CCCCn1c(CCNC(=O)c2ccco2)nc2ccccc21	81
COc1ccc(S(=O)(=O)Nc2ccc3c(c2)C(=O)N([C@@H](C)CO)C[C@@H](C)[C@H](CN(C)C(=O)NC2CCCCC2)O3)cc1	i
C[C@@H]1CN([C@H](C)CO)C(=O)c2cc(NC(=O)CCCCCC(=O)Nc3ccccc3N)ccc2O[C@@H]1CN(C)Cc1ccc(Cl)c(Cl)c1	i
COc1cccc(-c2cnc3c(c2)C(=O)N([C@H](C)CO)C[C@H](C)[C@H](CN(C)C(=O)Nc2ccc(F)cc2)O3)c1	i
SMILES	U2OS ROS induce
Cc1cc(NC(=O)C2CCCCC2C(=O)O)ccc1NC(=O)c1ccccc1 (stereo unspecified)	126
CCOC(=O)Cn1c(=O)c(C(N)=S)cn(C(C)C)c1=O	i
C[C@H]1CN([C@@H](C)CO)C(=O)Cc2cc(NS(=O)(=O)c3cccs3)ccc2O[C@@H]1CN(C)Cc1ccncc1	i
Cc1noc(C)c1S(=O)(=O)N(C)C[C@@H]1Oc2ccc(NS(=O)(=O)c3ccc(F)cc3)cc2C(=O)N([C@@H](C)CO)C[C@@H]1C	i
COc1ccc(S(=O)(=O)Nc2ccc3c(c2)CC(=O)N([C@H](C)CO)C[C@@H](C)[C@@H](CN(C)C(=O)Nc2c(C)noc2C)O3)cc1	i
O=C1O[C@H](c2ccccc2)[C@H](c2ccccc2)N2[C@H]1[C@@H](C(=O)N1CCN(c3ncccn3)CC1)[C@]1(C(=O)Nc3ccc(C#CCCO)cc31)[C@H]2c1ccccc1OCCO	i
CCCC(=O)NCc1ccccc1	i
C=C1C(=O)O[C@H]2[C@H]1C[C@H](OC(=O)/C(C)=C\C)/C(C)=C\CC[C@@]1(C)O[C@@H]21	139
O=C(NC(=O)c1ccccc1C(F)(F)F)NN1CCCCC1	i
C[C@H](CO)N1C[C@H](C)[C@@H](CN(C)C(=O)Nc2ccc(C(C)(C)C)cc2)OCc2cnnn2CCCC1=O	i
COc1ccc(-n2c(SCCCN3C(=O)c4cccc5cccc(c45)C3=O)nnc2-c2ccncc2)cc1	88
C=CC[C@@]12N=C(c3ccc(OCCCO)cc3)O[C@@H]1c1ccccc1CN(Cc1ccccc1)C2=O	i
Cc1c(C(=O)O)sc2nc(SCC(=O)Nc3ccccc3C(F)(F)F)[nH]c(=O)c12	i
C[C@@H]1CN([C@H](C)CO)C(=O)c2cccc(NC(=O)c3ccc(-c4nccs4)cc3)c2O[C@@H]1CN(C)Cc1ccc(-c2ccccc2)cc1	i
O=C(N1CCCCC1)[C@]1(CCS(=O)(=O)c2ccccc2)N=C(c2ccc(OCCCO)cc2)O[C@@H]1c1ccccc1	88
COc1cccc(Nc2nnc(-c3cc4cccc(OC)c4oc3=O)s2)c1	i
C=C1C(=O)O[C@@H]2[C@H]1[C@H](O)C[C@]1(C)[C@@H](O)CC=C(C)[C@@H]21	i
COCc1cc(=O)[nH]c(/N=C(\NC(=O)c2ccc(C)cc2)Nc2cccc(Cl)c2)n1	i
COc1cc2c(cc1OC)CN(C(=O)[C@H]1[C@@H]3C(=O)O[C@@H](c4ccccc4)[C@@H](c4ccccc4)N3[C@@H](c3ccccc3OCCO)[C@]13C(=O)Nc1ccc(C#CC4(O)CCCCCC4)cc13)CC2	95.9
COc1ccc(NC(=O)N(C)C[C@H]2OCc3cn(nn3)CCCC(=O)N([C@@H](C)CO)C[C@H]2C)c(OC)c1	i
C[C@@H]1O[C@@H](O[C@H]2[C@@H]3C=CO[C@@H](O[C@@H]4O[C@H](CO)[C@@H](O)[C@H](O)[C@H]4O)[C@@H]3[C@@]3(CO)O[C@@H]23)[C@H](O)[C@H](O)[C@H]1OC(=O)/C=C/c1ccccc1	i
COc1cccc(NC(=O)CSc2nnc(-c3ccc(Cl)cc3)n2-c2cccc(C)c2)c1	i
O=C(NCCCc1nc2ccccc2n1CCCOc1ccccc1)c1ccco1	i
FC(F)(F)c1cccc(NC(=S)N2CCn3cccc3C2c2cccnc2)c1 (stereo unspecified)	i
C[C@H](CO)N1C[C@H](C)[C@H](CN(C)Cc2ccc(C(F)(F)F)cc2)OCc2cn(nn2)CCCC1=O	i
SMILES	U2OS ROS induce
O=C(CSc1nc(-c2ccccc2)cc(=O)[nH]1)Nc1ccccc1	i
COc1cccc(NC(=O)CSc2nnc(-c3cccc(C)c3)n2-c2ccccc2)c1	i
COc1ccc(S(=O)(=O)N(C)CC(=O)Nc2ccc3c(c2)OCCO3)cc1Cl	i
O=C1NC(=O)N(c2ccccc2F)C(=O)/C1=C/c1cn(CC(=O)N2CCCC2)c2ccccc12	100
Cc1nc2c(C(=O)NC(C)C)cnn2c(C)c1Cc1c(F)cccc1Cl	i
Oc1ccccc1-c1cc(-c2ccccc2O)nc(-c2ccccc2)n1	i
C[C@@H]1CN([C@@H](C)CO)C(=O)c2cccc(NC(=O)CCCCCC(=O)Nc3ccccc3N)c2O[C@H]1CN(C)CC1CC1	i
O=C(N1CCOCC1)[C@]1(CCS(=O)(=O)c2ccccc2)N=C(c2ccc(OCCCO)cc2)O[C@@H]1c1ccccc1	i
COc1ccc(NC(=O)Nc2ccc3c(c2)C(=O)N([C@H](C)CO)C[C@H](C)[C@H](CN(C)C(=O)Nc2ccc(OC)cc2)OCCCC[C@@H](C)O3)cc1	i
COCCOC(=O)N1C(=O)[C@@]2(c3ccccc31)[C@H](c1ccccc1OCCO)N1[C@H](c3ccccc3)[C@H](c3ccccc3)OC(=O)[C@H]1[C@@H]2C(=O)N1CCN(c2ncccn2)CC1	111
C[C@@H]1CN([C@H](C)CO)C(=O)Cc2cc(NS(=O)(=O)c3cccs3)ccc2O[C@@H]1CN(C)Cc1ccc(-c2ccccc2)cc1	i
